Screening results deposited in PubChem by National Center for Advancing Translational Sciences (NCATS).
Shown are actives, neighbours in structure and some others; about 18% of the full set was active somewhere.
HepG2 viability: counter-screen for TGF-b inhibitors: cytotoxicity in HepG2 cells; AID 588856; 410,000 tested, 0.76% active; HepG2 CAGA-GFP viability, ATP luminescence, 18 h; Potency, µM (top dose mostly 46.1 µM), inactives show at the highest dose activity change, negative = cytotoxicity, actives largely listed as cytotoxic; also: potency is read from the fitted curve at half-maximal effect
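CellTiter-Glo luminescence gave cytotoxicity after 18 hours at 37 degrees C. The cells were HepG2 CAGA-GFP in 1% FBS DMEM, stimulated with 500 pg/mL TGF-beta after compound addition. %Activity was normalised to no-cell wells (complete cell-killing) and DMSO (no toxicity), and curves were fitted and classified.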
TDP1 block: inhibitors of human tyrosyl-DNA phosphodiesterase TDP1 | AID 485290 | 350,000 tested, 0.28% active | recombinant TDP1, AlphaScreen DNA substrate cleavage | Potency, µM (top dose mostly 130 µM), for the others: at the top dose activity change, negative = inhibition, usual class: inhibitors | Q9NUW8; also: potency is read from the fitted curve at half-maximal effect; % is scaled to controls: 0 for no effect and ±100 for the full control effect; nearly all actives have a fitted effect of over 40% in size
Target sequence (Q9NUW8 whole entry, looked up): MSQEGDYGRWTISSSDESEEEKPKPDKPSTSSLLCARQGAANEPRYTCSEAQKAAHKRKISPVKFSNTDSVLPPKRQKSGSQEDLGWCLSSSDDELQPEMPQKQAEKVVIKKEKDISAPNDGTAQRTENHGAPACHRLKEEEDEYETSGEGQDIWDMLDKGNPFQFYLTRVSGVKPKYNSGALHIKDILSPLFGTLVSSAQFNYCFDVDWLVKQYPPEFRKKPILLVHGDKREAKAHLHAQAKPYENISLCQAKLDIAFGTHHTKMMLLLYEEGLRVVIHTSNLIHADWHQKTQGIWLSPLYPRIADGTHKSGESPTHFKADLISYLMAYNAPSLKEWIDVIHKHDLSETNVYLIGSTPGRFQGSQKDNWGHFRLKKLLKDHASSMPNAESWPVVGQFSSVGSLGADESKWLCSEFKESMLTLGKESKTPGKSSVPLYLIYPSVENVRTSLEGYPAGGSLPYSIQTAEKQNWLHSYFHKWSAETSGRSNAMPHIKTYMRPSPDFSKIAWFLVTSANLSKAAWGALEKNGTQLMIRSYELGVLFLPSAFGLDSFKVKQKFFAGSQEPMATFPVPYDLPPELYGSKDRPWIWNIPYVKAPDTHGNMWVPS
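Here, a 5' biotin and 3' phosphotyrosine-FITC DNA oligonucleotide reports Tdp1 activity: intact substrate bridges AlphaScreen beads, while cleavage leaves a 3' phosphate and drops signal. All incubations at room temperature.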
TGFb inhibitor: blocks TGF-b signaling. 410,000 tested, 1.2% active. Potency, µM (highest dose often 46.1 µM), inactives show top-dose activity, negative = inhibition, hits mostly inhibitors. AID 588855. HepG2 CAGA-GFP TGF-b/SMAD3 reporter, GFP fluorescence, 18 h; TGF-beta stimulated, 500 pg/mL final; also: potency is read from the fitted curve at half-maximal effect; % is scaled to controls: 0 for no effect and ±100 for the full control effect; nearly all actives have a fitted effect of over 65% in size
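HEPG2 CAGA-GFP cells (1000/well, DMEM with 1% FBS) were pre-incubated 2 h at 37 degrees C, given compound by pin tool, then stimulated with TGF-beta at 500 pg/mL final for 18 h before per-cell GFP fluorescence imaging.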
DT40 TDP1 no CPT: qHTS for Inhibitors of human tyrosyl-DNA phosphodiesterase 1 (TDP1): qHTS in cells in absence of CPT; DT40 Tdp1-/- hTDP1 cells, no CPT, ATP luminescence, 48 h; 420,000 tested, 15% active; Potency, µM (doses to about 46.2 µM), without a hit: at the top dose activity change, negative = growth inhibition, most hits filed as inhibitors; also: potency is read from the fitted curve at half-maximal effect; % is scaled to controls: 0 for no effect and ±100 for the full control effect; nearly all actives have a fitted effect of over 55% in size
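Luminescent ATP content (CellTiter-Glo) served as the growth readout. Knockout chicken DT40 cells expressing human TDP1 were exposed to compounds without camptothecin for a minimum 48 hr at 37 °C.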
DT40 TDP1 CPT: growth inhibition of DT40 Tdp1-/-;hTDP1 cells with camptothecin (screen for TDP1 inhibitors); chicken DT40 Tdp1-/-;hTDP1 cells + 20 nM CPT, ATP luminescence, 48 h; Potency, µM (titrated, usually from 46.2 µM), for inactives: top-dose activity change, negative = growth inhibition, usual class: inhibitors; 420,000 tested, 12% active; AID 686979; also: potency is read from the fitted curve at half-maximal effect; % is scaled to controls: 0 for no effect and ±100 for the full control effect; nearly all actives have a fitted effect of over 55% in size
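Chicken DT40 Tdp1-/- cells complemented with human TDP1, 400 cells/well, exposed to compounds plus 20 nM camptothecin for at least 48 h at 37 C; viability read as ATP content by CellTiter-Glo luminescence.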
IL1B secr inh: inhibitors of inflammasome signaling (IL-1 beta secretion); THP-1 LPS/ATP IL-1B secretion, AlphaLISA, 16 h; stronger effect = lower value; activity change, % at 57.5 µM; 360,000 tested, 4.7% active; AID 743279; in the data active = activity change below about -50%; inconclusive = mostly about -30% to -49%; also: % is scaled to controls: 0 for no effect and ±100 for the full control effect
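THP-1 cells pretreated 1 hr with compounds (up to 57.5 uM final), then stimulated with LPS (250 ng/mL final) plus ATP (1.25 mM final); secreted IL-1B measured by AlphaLISA after 16 hr, decreased signal indicating inhibition.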
* hit, by the source's call; [ ] = another dose, or the depositor's remark. Unless noted, calls follow the shape of the dose curve; as a rule, active = well fitted curve in the direction sought with a large enough effect; inconclusive = small, poorly fitted or top-dose-only effect, or another doubt; inactive = no such curve, though single readings can be large; an effect the other way counts as inactive or inconclusive.

What do the screens show for `Cc1noc(NS(=O)(=O)c2ccc(NC(=O)CSc3nnc4c(n3)[nH]c3ccccc34)cc2)c1C`?
HepG2 viability: 29%; TDP1 block: -1%; TGFb inhibitor: 31%; DT40 TDP1 no CPT: -21%; DT40 TDP1 CPT: -7%; IL1B secr inh: 12

What do the screens show for `CCOC(=O)c1c(C2CC2)csc1NC(=O)COC(=O)c1ccc[n+]([O-])c1`?
HepG2 viability: -8%; TDP1 block: 3%; TGFb inhibitor: 4%; DT40 TDP1 no CPT: inconclusive; DT40 TDP1 CPT: -30%; IL1B secr inh: -3

How did C[C@@H](C(=O)NCCF)[C@H]1C[C@]1(C)[C@H](NC(=O)OCc1ccccc1)c1ccccc1 do in these assays?
TDP1 block: 4%

What do the screens show for `CC[n+]1c(/C=C/c2ccc(OC)c(OC)c2)ccc2ccccc21`?
HepG2 viability: 1%; TGFb inhibitor: 26%; DT40 TDP1 no CPT: inconclusive; DT40 TDP1 CPT: inconclusive; IL1B secr inh: 16

Results for O=C(c1cc(-c2cccc(Cl)c2)nc2ccccc12)N1CCN(c2ccccn2)CC1 ?
HepG2 viability: -5%; TDP1 block: 5%; TGFb inhibitor: inconclusive; DT40 TDP1 no CPT: inconclusive; DT40 TDP1 CPT: inconclusive; IL1B secr inh: inactive

How did COCC1CCCN(c2nc(CN3CCN(C(=O)c4ccco4)CC3)nc3ccccc23)C1 (stereo not drawn) do in these assays?
DT40 TDP1 no CPT: -19%; DT40 TDP1 CPT: 10%[9.04 µM]

How did CCCOc1ccc(C(=O)CCNC(Cc2c[nH]c3ccccc23)C(=O)O)cc1 (stereo not drawn) do in these assays?
HepG2 viability: -8%; TGFb inhibitor: 3%; DT40 TDP1 no CPT: 7.3µM*; DT40 TDP1 CPT: 4.6µM*; IL1B secr inh: -9

Results for COCc1cc(=O)n2[nH]cc(-c3ccccc3)c2n1 ?
HepG2 viability: -9%; TGFb inhibitor: -12%; DT40 TDP1 no CPT: inconclusive; DT40 TDP1 CPT: inconclusive; IL1B secr inh: 2

Results for O=C1CN(C(=O)CNCc2ccccc2Cl)c2ccccc2N1 ?
HepG2 viability: 16%; TDP1 block: -10%; TGFb inhibitor: -10%; DT40 TDP1 no CPT: -6%; DT40 TDP1 CPT: -7%; IL1B secr inh: -8

Results for CNC(=O)CSc1nc2[nH]ncc2c(=O)[nH]1 ?
HepG2 viability: 11%; TDP1 block: 2%; TGFb inhibitor: 5%; DT40 TDP1 no CPT: 7%; DT40 TDP1 CPT: -10%; IL1B secr inh: -17

What do the screens show for `NC(Cc1ccc(Cl)cc1)c1csc(Nc2cc(NCCCO)ncn2)n1` (stereo not drawn)?
HepG2 viability: -48%; TGFb inhibitor: inconclusive; DT40 TDP1 no CPT: 15µM*; DT40 TDP1 CPT: inconclusive; IL1B secr inh: -60*

How did Cc1ccc(NC(=S)NC(=O)c2ccc(-c3ccc(Cl)cc3)o2)c(O)c1 do in these assays?
HepG2 viability: -87%; TDP1 block: -1%; TGFb inhibitor: 0%; DT40 TDP1 no CPT: 21µM*; DT40 TDP1 CPT: 21µM*; IL1B secr inh: 0

Results for CC(C)(C)NC(=S)N/N=C/c1cccnc1 ?
HepG2 viability: 14%; TGFb inhibitor: 19%; DT40 TDP1 no CPT: 26µM*; DT40 TDP1 CPT: 15µM*; IL1B secr inh: -1
